The source of these data is PubChem BioAssay (NCI).

Test systems include HT29 colon; SNB-19 CNS; U251 CNS; PC-3 prostate; SK-MEL-5 melanoma; UACC-62 melanoma; LOX IMVI melanoma; SK-MEL-28 melanoma; SK-MEL-2 melanoma; SN12C renal; UO-31 renal; TK-10 renal; ACHN renal; CAKI-1 renal; A498 renal; CCRF-CEM leukemia; MOLT-4 leukemia; EKVX NSCLC; SR leukemia.
What all share (assay): NCI-60 one-dose screen, 48 h (100 = growth as untreated, 0 = no growth, -100 = all killed)
Holding throughout (conditions): 10 µM

The panel holds about 83,000 compounds, 20% with a hit somewhere; the sample as a whole holds those more often.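 How to read the values: 0–100, growth inhibition (40 = 60% inhibited); 0, no net growth; -100 to 0, cell death (-40 = 40% of starting cells died; -100 = all dead).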 Values without a mark were called inactive. The source made the active and inactive calls. The calls were made as follows: active = growth percent below 10; inactive = the rest.

For the compound `Cc1ccc(NC(=O)NC2CCCCC2)cc1`, the growth with HT29 colon is 101%; in the experiment with SNB-19 CNS, 102%; with U251 CNS it was 99.7%; in the experiment on PC-3 prostate, 104%; with SK-MEL-5 melanoma it was 100%; with UACC-62 melanoma, 105%. The growth is 96.3% in the experiment with LOX IMVI melanoma; 104% with SK-MEL-28 melanoma; 92% with SK-MEL-2 melanoma; 106% with SN12C renal; 96% in the experiment with UO-31 renal; 110% in the experiment with TK-10 renal. Further, the growth was 106% in the experiment on ACHN renal; 104% with CAKI-1 renal; 98.2% in the experiment with A498 renal; 98.9% in the experiment with CCRF-CEM leukemia; 102% with MOLT-4 leukemia.
Turning to `COc1cc2nc(Nc3cccc(NC(C)=O)c3)nc(N)c2cc1OC`, the growth was 111% with HT29 colon; 103% with SNB-19 CNS; 94.7% in the experiment on U251 CNS; 60% in the experiment with PC-3 prostate; 95.5% in the experiment on SK-MEL-5 melanoma; 91.7% with UACC-62 melanoma. For the same compound, the growth is 86.7% in the experiment with LOX IMVI melanoma; 90.3% in the experiment with SK-MEL-28 melanoma; 133% in the experiment with EKVX NSCLC; 95.5% with SN12C renal; 78.4% in the experiment with UO-31 renal; 150% in the experiment on TK-10 renal. The growth in the experiment with ACHN renal is 102%; in the experiment on CAKI-1 renal, 127%; in the experiment with A498 renal, 95%; in the experiment on CCRF-CEM leukemia, -71.1% (active); with MOLT-4 leukemia, -89.5% (active); with SR leukemia, 107%.
Turning to `O=C(O)C(SC(C(=O)O)c1ccccc1)c1ccccc1` (stereo unspecified), the growth was 103% in the experiment with HT29 colon; 104% in the experiment on SNB-19 CNS; 98.8% in the experiment with U251 CNS; 105% in the experiment on PC-3 prostate; 111% with SK-MEL-5 melanoma; 95.5% in the experiment with UACC-62 melanoma. For the same compound, the growth in the experiment on LOX IMVI melanoma was 99.4%; in the experiment with SK-MEL-28 melanoma, 102%; in the experiment on SK-MEL-2 melanoma it was 103%; with EKVX NSCLC, 104%; with SN12C renal it was 99.9%; in the experiment with UO-31 renal, 87.6%. In addition, the growth in the experiment with TK-10 renal is 106%; with ACHN renal, 104%; in the experiment on CAKI-1 renal, 91.8%; in the experiment with A498 renal, 107%; in the experiment on CCRF-CEM leukemia, 97.8%; in the experiment with MOLT-4 leukemia it was 103%. The growth in the experiment with SR leukemia is 101%.
Consider `CCN1CCN(c2nc3ccccc3c3c(=O)c4ccccc4sc23)CC1`, for which the growth in the experiment with HT29 colon was 9.96% (active); in the experiment with SNB-19 CNS it was 67.2%; in the experiment on U251 CNS it was 27.9%; in the experiment on PC-3 prostate, 43.7%; in the experiment with SK-MEL-5 melanoma, 7.43% (active); in the experiment on UACC-62 melanoma it was 7.97% (active). The growth in the experiment with LOX IMVI melanoma is 23.5%; in the experiment on SK-MEL-28 melanoma, 31.1%; in the experiment with SK-MEL-2 melanoma, 98.5%; with EKVX NSCLC it was 59.1%; in the experiment on SN12C renal, 41.6%; with UO-31 renal, 29.8%. The growth with ACHN renal was 22.8%; in the experiment with A498 renal, 37%; in the experiment on CCRF-CEM leukemia it was 29.2%; with MOLT-4 leukemia it was 2.07% (active); in the experiment with SR leukemia, -11.8% (active).
Take `CC(=O)OCc1cc(-c2nc3ccccc3[nH]c2=O)nn1-c1ccc(Cl)cc1`: the growth in the experiment on HT29 colon is 104%; in the experiment with SNB-19 CNS, 89.4%; with U251 CNS, 100%; in the experiment with PC-3 prostate it was 99%; with SK-MEL-5 melanoma, 97.8%; with UACC-62 melanoma, 89.3%. Besides, the growth was 102% in the experiment with LOX IMVI melanoma; 107% with SK-MEL-28 melanoma; 100% in the experiment on SK-MEL-2 melanoma; 104% in the experiment with EKVX NSCLC; 105% in the experiment on SN12C renal; 98.2% in the experiment on UO-31 renal. Moreover, the growth was 119% in the experiment with TK-10 renal; 100% in the experiment with A498 renal; 97.9% in the experiment with CCRF-CEM leukemia; 87.6% with MOLT-4 leukemia; 105% with SR leukemia.
For the compound `CC/C(=N\N=C(/CC)c1ccc(Br)cc1)c1ccc(Br)cc1`, the growth in the experiment with HT29 colon is 74.1%; in the experiment on SNB-19 CNS, 108%; in the experiment with U251 CNS it was 105%; in the experiment with PC-3 prostate it was 94.2%; with SK-MEL-5 melanoma it was 104%; with UACC-62 melanoma, 87.9%. Besides, the growth in the experiment with LOX IMVI melanoma is 98.7%; in the experiment on SK-MEL-28 melanoma, 104%; in the experiment on SK-MEL-2 melanoma it was 97.3%; in the experiment on EKVX NSCLC, 90.6%; in the experiment on SN12C renal, 96%; with UO-31 renal it was 92.6%. Also, the growth in the experiment with TK-10 renal is 111%; with ACHN renal, 94.4%; in the experiment on CAKI-1 renal it was 99.3%; in the experiment with A498 renal, 103%; in the experiment on CCRF-CEM leukemia, 105%; with MOLT-4 leukemia, 105%. The growth in the experiment on SR leukemia was 96.9%.
For `CCOC(=O)C(=Cc1ccc(Br)cc1)C(=O)OCC`, the growth is -64% (active) with HT29 colon; 63.1% in the experiment with SNB-19 CNS; -46% (active) with U251 CNS; -30.4% (active) with PC-3 prostate; -47.9% (active) with SK-MEL-5 melanoma; -72.6% (active) in the experiment on UACC-62 melanoma. In addition, the growth in the experiment with LOX IMVI melanoma was -85.7% (active); in the experiment with SK-MEL-28 melanoma it was -74.5% (active); in the experiment with SK-MEL-2 melanoma it was -61.5% (active); in the experiment on EKVX NSCLC, 50.5%; in the experiment with SN12C renal, -21% (active); in the experiment on UO-31 renal, -85.7% (active). Also, the growth is 8.18% (active) with TK-10 renal; -81% (active) in the experiment on ACHN renal; -12.6% (active) in the experiment with A498 renal; -29.1% (active) in the experiment on CCRF-CEM leukemia; -8.75% (active) in the experiment on MOLT-4 leukemia; -42% (active) in the experiment with SR leukemia.
Turning to `CCN(CC)CCNC(=O)c1ccc(NC(C)=O)cc1`, the growth is 102% in the experiment on HT29 colon; 98.1% in the experiment with SNB-19 CNS; 93.9% in the experiment with U251 CNS; 104% in the experiment on PC-3 prostate; 103% in the experiment with SK-MEL-5 melanoma; 94.2% in the experiment on UACC-62 melanoma. Besides, the growth with LOX IMVI melanoma is 95.3%; with SK-MEL-28 melanoma it was 118%; in the experiment on SK-MEL-2 melanoma, 115%; with EKVX NSCLC it was 100%; with SN12C renal, 94.6%; with UO-31 renal, 98.3%. The growth with TK-10 renal is 103%; in the experiment on CAKI-1 renal it was 95.2%; with A498 renal, 78.7%; in the experiment with CCRF-CEM leukemia, 114%; in the experiment with MOLT-4 leukemia, 107%; in the experiment on SR leukemia it was 101%.
Turning to `COc1cc(/C=N/NC(=O)c2ccccc2Nc2ccnc(C(F)(F)F)c2)ccc1O`, the growth is 118% with HT29 colon; 93.2% in the experiment with SNB-19 CNS; 106% in the experiment with U251 CNS; 111% in the experiment on PC-3 prostate; 106% in the experiment with SK-MEL-5 melanoma; 115% in the experiment with UACC-62 melanoma. The growth is 114% in the experiment with LOX IMVI melanoma; 118% with SK-MEL-28 melanoma; 113% in the experiment on SK-MEL-2 melanoma; 106% with EKVX NSCLC; 122% in the experiment on SN12C renal; 98.1% with UO-31 renal. For the same compound, the growth with TK-10 renal is 147%; in the experiment with ACHN renal it was 111%; in the experiment on CAKI-1 renal, -21.2% (active); with A498 renal, 116%; in the experiment on MOLT-4 leukemia, -89.5% (active); in the experiment with SR leukemia, -48.1% (active).
